Measured values published in PubChem BioAssay (EPA / NIEHS).
Inconclusive results are not listed. Active and inactive are the calls of the source. The calls were made as follows: active = hit-call score of the fitted dose curve at least 0.9, where 1 is the maximum; inconclusive = response in the unintended direction; inactive = score below 0.9.

How the values were obtained:
[1] = TOX21_p53_BLA_p2_viability: Viability Assessment in the Tox21 HCT-116 p53 Agonism Beta-lactamase Assay, Phase 2 (AID 2283591);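 also: compound exposure lasted 16 h at 37 °C; actives lower the ATP signal meaning cytotoxicity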
Outline: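 HCT116 p53-bla cells, 4000/well, dosed after 5 h plating (217-fold dilution of DMSO stocks) and incubated 16 h at 37C. Viability taken as cellular ATP by CellTiter-Glo luminescence after 30 min RT; signal loss marks cytotoxicity.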

[2] = molecular target: Cellular tumor antigen p53 (Homo sapiens) (UniProt P04637); assay: TOX21_p53_BLA_p2_ratio: Tox21 HCT-116 p53 Agonism Beta-lactamase Assay, Ratio, Phase 2 (AID 2283592)
Outline: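 HCT116 p53-bla; 4000 cells/well; 5 h pre-incubation; cpd in DMSO, 217-fold dilution; 16 h 37C/5% CO2; CCF4-AM 2 h RT; Ex 405, Em 460/530 ratio; DMSO = baseline; positive fitting direction.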

[3] = TOX21_p53_BLA_p3_viability: Viability Assessment in the Tox21 HCT-116 p53 Agonism Beta-lactamase Assay, Phase 3 (AID 2283593);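 also: cells exposed to compound for 16 h before reading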
Outline: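 HCT116 cells, 4000/well, dosed 5 h after plating by pin transfer (217-fold dilution from DMSO stock) and incubated 16 h at 37C, 5% CO2. Viability read as ATP luminescence with CellTiter-Glo after 30 min at room temperature.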

[4] = TOX21_p53_BLA_p4_viability: Viability Assessment in the Tox21 HCT-116 p53 Agonism Beta-lactamase Assay, Phase 4 (AID 2283597);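 also: hits lower the luminescence signal meaning cytotoxicity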
Outline: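 Cells plated, 5 h pre-incubation; DMSO compounds pinned (217-fold dilution); 16 h, 37C/5% CO2; CCF4-AM 2 h RT; CellTiter-Glo 30 min RT; luminescence read.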

[5] = molecular target: Cellular tumor antigen p53 (Homo sapiens) (UniProt P04637); assay: TOX21_p53_BLA_p4_ratio: Tox21 HCT-116 p53 Agonism Beta-lactamase Assay, Ratio, Phase 4 (AID 2283601)
Outline: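 HCT-116 p53 beta-lactamase reporter cells (4000/well) preincubated 5 h, then compound (217-fold dilution of DMSO stock) for 16 h at 37C. CCF4-AM substrate added 2 h at room temperature; 460/530 nm emission ratio fitted upward versus DMSO.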

[6] = molecular target: Cellular tumor antigen p53 (Homo sapiens) (UniProt P04637); assay: TOX21_p53_BLA_p3_ratio: Tox21 HCT-116 p53 Agonism Beta-lactamase Assay, Ratio, Phase 3 (AID 2283596)
Outline: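 HCT116 p53-bla cells (4000/well) given compound in DMSO (217-fold dilution) after 5 h, incubated 16 h at 37C. CCF4-AM substrate 2 h at room temperature; 460/530 nm emission ratio, gain fitted against DMSO.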

[7] = molecular target: Cellular tumor antigen p53 (Homo sapiens) (UniProt P04637); assay: TOX21_p53_BLA_p5_ratio: Tox21 HCT-116 p53 Agonism Beta-lactamase Assay, Ratio, Phase 5 (AID 2283599)
Outline: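 HCT-116 p53-bla cells (4000/well) plated 5 h, dosed with compound (217-fold DMSO dilution) for 16 h at 37 C; CCF4-AM substrate 2 h at room temperature. Activity is the 460/530 nm emission ratio (405 nm excitation), fitted in gain-of-signal direction versus DMSO.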

[8] = TOX21_p53_BLA_p5_viability: Viability Assessment in the Tox21 HCT-116 p53 Agonism Beta-lactamase Assay, Phase 5 (AID 2283600)
Outline: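 4000 cells/well; 5 h pre-incubation; DMSO compounds pin-transferred, 217-fold dilution; 16 h, 37C/5% CO2; CCF4-AM 2 h RT; CellTiter-Glo 30 min RT; luminescence.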

Measured: outcome

Chain of Cellular tumor antigen p53 (Homo sapiens) (P04637 whole entry, looked up): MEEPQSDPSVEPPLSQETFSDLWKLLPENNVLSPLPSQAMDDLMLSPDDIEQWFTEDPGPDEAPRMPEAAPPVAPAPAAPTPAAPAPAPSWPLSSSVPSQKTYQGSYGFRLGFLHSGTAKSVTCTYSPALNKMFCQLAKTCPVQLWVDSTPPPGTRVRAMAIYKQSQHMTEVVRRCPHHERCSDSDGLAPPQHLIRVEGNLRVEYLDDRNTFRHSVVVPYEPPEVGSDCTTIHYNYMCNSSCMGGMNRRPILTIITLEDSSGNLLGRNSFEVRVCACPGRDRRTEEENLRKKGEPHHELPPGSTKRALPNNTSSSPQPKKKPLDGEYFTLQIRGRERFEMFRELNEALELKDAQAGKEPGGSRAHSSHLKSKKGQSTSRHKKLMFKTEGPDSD

CC(C)NCC(O)c1ccc([N+](=O)[O-])cc1 (centres undefined)
inactive: [1] | [2] | [3] | [4] | [5]

CN1[C@@H]2CC[C@H]1CC(O)C2 (some centres undefined)
not listed: [3]
inactive: all other assays above

Cc1nnc2n1-c1sc(Br)cc1C(c1ccccc1Cl)=NC2
not listed: [3]
inactive: all other assays above

Cc1ccc2c(c1)C1CN(C)CCC1N2 (centres undefined)
inactive: [1] | [2] | [3] | [7] | [5]
